MCF10A rereplic: DNA re-replication induction in MCF 10a cells; MCF 10A DNA re-replication, Hoechst nuclear intensity, 48 h; Potency, µM (highest dose often 46.1 µM), hits mostly activators; hit rate 2.9% among 350,000; AID 624296; further: nearly all actives have a fitted effect of over 50% in size
HT1080 IDH1KD tx: toxicity to HT-1080 IDH1 knockdown cells (counter line) | HT-1080 IDH1 knockdown viability, ATP luminescence, 48 h | Potency, µM (series often up to 46.1 µM), most hits filed as cytotoxic | hit rate 2% among 360,000
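Cytotoxicity counter-line: IDH1KD HT-1080, 48 h, CellTiter-Glo. Curves classed by r2, magnitude and activity.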
KB-V1 cytotox: KB-V1 MDR subline cytotoxicity; KB-V1 MDR cells viability, CellTiter-Glo, 72 h; Potency, µM (titrated, usually from 46.1 µM), hits mostly cytotoxic; hit rate 3.4% among 400,000; AID 1347076; further: nearly all actives have a fitted effect of over 60% in size
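Cytotoxicity toward P-gp-expressing KB-V1 cells was determined as loss of CellTiter-Glo luminescence after 72 h at 37 degrees C. Compounds were tested in quantitative HTS format across a concentration range, with curves fitted to normalized data.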
KB-3-1 tox: kills parental KB-3-1 adenocarcinoma cells; KB-3-1 viability, CellTiter-Glo ATP luminescence, 72 h; Potency, µM (top dose mostly 46.1 µM), hits mostly cytotoxic; hit rate 1.4% among 400,000; further: nearly all actives have a fitted effect of over 60% in size
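72 h, 37 °C compound treatment of KB-3-1 parental cells; CellTiter-Glo added, 10 min, luminescence read. Data corrected against DMSO-only plates and normalized before curve fitting.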
HT1080NT lethal: kills 2HG-producing HT-1080-NT fibrosarcoma cells; HT-1080-NT fibrosarcoma viability, CellTiter-Glo ATP luminescence, 48 h; Potency, µM (doses to about 46.1 µM), usual class: cytotoxic; hit rate 1.6% among 360,000;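 further: NT is the 2HG producing partner of a matched IDH1 knockdown line; nearly all actives have a fitted effect of over 55% in size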
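Viability by CellTiter-Glo luminescence after 48 h compound exposure at 37C of HT-1080-NT cells (750/well, RPMI, 5% FBS). % activity scaled between DMSO wells and medium-only wells, then curve-fitted and categorized by curve class.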
SW480 rereplic: inducers of DNA re-replication in SW480 colon cancer cells; SW480 DNA re-replication, Hoechst DNA content imaging, 48 h; Potency, µM (doses to about 46.1 µM), usual class: activators; hit rate 1.8% among 340,000; AID 624297; further: nearly all actives have a fitted effect of over 55% in size
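DNA re-replication was detected as more nuclei of elevated Hoechst intensity after 48 hr exposure to compound (23 nL pinned per well of 250 cells).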
Hits are given with their value; n = inactive; u = inconclusive; x = no result shown; ! = not active in a repeat; [ ] = another dose, or the depositor's remark. Compounds with a hit are over-represented: about 8% of the library has one in this group of screens. The call rests on the fitted dose curve; in most records, active means well fitted curve in the direction sought with a large enough effect; inconclusive means small, poorly fitted or top-dose-only effect, or another doubt; inactive means no such curve, though single readings can be large; an effect the other way counts as inactive or inconclusive.

SMILES	MCF10A rereplic	HT1080 IDH1KD tx	KB-V1 cytotox	KB-3-1 tox	HT1080NT lethal	SW480 rereplic
O=C(O)CCc1ccc(-c2ccc(Br)cc2)n1-c1ccccc1O	x	x	n	n	x	x
COc1ccc(-c2cc(-c3ccccc3)nc(N3CCCC3)n2)cc1OC	u	n	8.2µM	n	n	n
CCC(=O)N1c2ccc(S(=O)(=O)N3CCN(c4ccccc4)CC3)cc2CC1C (stereo not drawn)	x	x	n	n	x	x
CC1(C)CCC(=O)N2CC[C@H]3C[C@H](OC(=O)Nc4ccccc4)C[C@@H]1[C@H]32	n	n	18.4µM!	n	n	n
C=CCNC(=O)/C(=C/c1ccccc1OCC)NC(=O)c1ccccc1	n	n	11.6µM	n	n	n
COc1ccc(NC(=O)CN2CCC(C(=O)c3ccc(C)cc3)CC2)c(OC)c1	u	n	n	n	n	n
OC(Cc1ccccc1)c1ncc(-c2ccc3ccccc3c2)[nH]1 (stereo not drawn)	x	18.4µM	n	n	u	x
Cc1cccn2c(=O)c(/C=C(\C#N)C(=O)NC3CCS(=O)(=O)C3)c(Oc3ccccc3Cl)nc12 (stereo not drawn)	n	u	n	n	u	n
NCC1CC2c3ccccc3C1c1ccccc12 (stereo not drawn)	n	n	n	n	n	23µM
Clc1cccc(-c2nc(NCCN3CCOCC3)c3ccccc3n2)c1	n	u	21µM	n	u	n
Cc1ccc(C)c(N2CCN(C(=O)c3cc(C)nc4c3c(C)nn4-c3cccc(F)c3)CC2)c1	x	x	n	n	x	x
Cc1nc(CSc2nnc(Nc3cccc(C)c3C)s2)cs1	n	n	18µM	n	n	n
c1ccc(NNC2=NCCCCC2)cc1	n	4.1µM	n	u	u	n
C[C@@H](c1ccccc1)N1C[C@@H](COCc2ccccc2)Oc2cc(N3CC[C@H](N(C)C)C3)ccc2S1(=O)=O	x	n	n	u	n	x
Oc1ccc(NCc2ccc(OCc3ccccc3)cc2)cc1	u	u	n	u	23µM	u
CC1CCN(CCOc2cccc(Br)c2)CC1	n	n	n	n	n	n
Cc1cc(Cl)ccc1OCC(=O)N1CC(C)CC(C)C1 (stereo not drawn)	n	n	u	n	n	n
Cc1[nH]n(-c2ccccc2)c(=O)c1N=Nc1ccccc1O	n	9.2µM	n	9.2µM	15µM	u
COc1cccc(C(=O)NCc2nc(-c3ccccc3)no2)c1OC	x	x	n	n	x	x
CCCCN(C)c1c(C)nc2ccc(C(=O)NC3CCN(C)CC3)cn12	x	n	n	n	u	x
O=S(=O)(Nc1ccccc1OC(F)F)c1ccc(S(=O)(=O)N2CCCC2)cc1	n	n	18µM	n	n	n
COc1ccc(C2CC(c3cccs3)=NN2C(=O)c2ccccc2)cc1OC (stereo not drawn)	n	n	n	n	n	n
N#Cc1ccccc1S(=O)(=O)N1CCN(C(=O)C2COc3ccccc3O2)CC1 (stereo not drawn)	n	n	21µM	n	n	n
O=C(CCS(=O)(=O)c1ccccc1)N(CCCN1CCOCC1)c1nc2ccc(F)cc2s1	18.4µM	u	u	u	u	n
C=CCn1c(SCc2nc3ccccc3c(=O)[nH]2)nc2scc(C3CC3)c2c1=O	20.6µM	n	n	n	n	u
SMILES	MCF10A rereplic	HT1080 IDH1KD tx	KB-V1 cytotox	KB-3-1 tox	HT1080NT lethal	SW480 rereplic
COc1ccc(CNC(=O)C2CCN(S(=O)(=O)c3cccc4nonc34)CC2)cc1OC	x	x	n	n	x	x
Cc1cc(NC(=O)CCCN2C(=O)/C(=C/c3ccccc3Cl)SC2=S)no1	n	n	21µM	u	n	u
Cc1ccc(-c2noc(CNC(=O)c3ccc4c(c3)OCO4)n2)cc1	u	n	n	n	n	n
COc1cccc(-n2c(=O)c3sc4ccccc4c3n(CC(=O)Nc3ccc(F)cc3F)c2=O)c1	x	x	n	n	x	x
CCCN1C2CCCC1CC(NC(=O)Nc1cccc(C(C)=O)c1)C2 (stereo not drawn)	n	n	n	n	n	n
Cc1cc(=O)oc2cc(OCC(=O)N3c4ccccc4CC3C)ccc12 (stereo not drawn)	2.5µM	2.6µM	2.6µM	2.9µM	2.6µM	1.6µM
NC(=O)CSc1nc2ccccc2n1Cc1ccccc1	n	n	n	n	n	n
O=C(Nc1ccc(Cl)cc1C(=O)NCc1cccnc1)c1ccc(Cl)cc1Cl	u	u	u	20.6µM	u	u
CCCCC[C@H]1CN(Cc2ccccc2)C(=O)[C@@H]1CC(=O)NCc1ccc(OC)cc1	n	n	18µM!	u	n	n
S=C(NNc1ccc2ccccc2c1)NC1CCCCC1	4.6µM	n	u	u	n	u
Cc1ccc(-n2nnnc2CNC(=O)C(=O)c2c[nH]c3ccccc23)cc1C	x	n	n	n	n	x
Cc1ccc(O)c(/C=N/NC(=O)Cc2ccc(Cl)cc2)c1	n	13µM	n	n	u	n
O=S1(=O)C=C(SCc2ccc(F)cc2)Nc2ccccc21	n	n	n	n	n	n
Cc1cc(NC(=O)CCN2C(=O)/C(=C\c3ccccc3)SC2=S)no1	n	n	n	n	n	n
COc1ccc(Cl)cc1NC(=O)CN(C)C(=O)CN1C(=O)NC(C)(c2ccc3ccccc3c2)C1=O (stereo not drawn)	u	u	u	10µM	u	n
C/C(N)=C(/C#N)C(=O)CSc1nnc(-c2ccccc2)n1C	n	n	n	n	n	n
Cc1ccc(-c2csc3nnc(SCC(=O)N4CCN(Cc5ccccc5)CC4)n23)cc1	n	n	6.5µM	n	n	n
O=C(c1ccc(COc2ccc(Br)cc2)o1)N1N=C(C(F)F)CC1(O)C(F)F (stereo not drawn)	u	20.6µM	n	n	u	n
N#C/C(=C\c1cccc(O)c1)C(=O)N1CCCCC1	18.4µM	n	u	n	n	u
CC(CC(=O)Nc1nnc(C(C)(C)C)s1)c1ccccc1 (stereo not drawn)	n	n	n	n	n	n
O=C(COC(=O)c1ccccc1NS(=O)(=O)c1cccs1)NC1CCCCC1	n	n	n	n	n	n
CC1(c2cccc3ccccc23)OC(=O)c2ccccc21 (stereo not drawn)	u	u	18µM	u	n	n
COC(=O)c1ccccc1S(=O)(=O)N1CCC(C(=O)NCc2ccco2)CC1	n	n	n	n	n	n
COc1cc(/C=C/c2ccc3cccc(O)c3n2)cc(Br)c1OC	15µM	u	u	15µM	u	u
O=C1OCC/C1=C\c1ccc2c(c1)OCO2	n	n	n	n	n	n
CCCS(=O)(=O)Nc1cccc(-c2cn3ccc(C)cc3n2)c1	x	x	n	n	x	x

Source: PubChem (National Center for Advancing Translational Sciences (NCATS))
